# Data: PubChem BioAssay (EPA / NIEHS)
# Where “and” joins values, the source holds several entries; their conditions need not be identical. Identical values can stand only once. Results filed as inconclusive are left out. A structure can be active in one record and inactive in another. Calls of active or inactive are those of the source. How the source made its calls, unless noted: active means hit-call score of the fitted dose curve at least 0.9, where 1 is the maximum; inconclusive means response in the unintended direction; inactive means score below 0.9.
# What was measured:
# [1] = target: Peroxisome proliferator-activated receptor gamma (Homo sapiens) (UniProt P37231); assay: NVS_NR_hPPARg: NovaScreen (NVS) Nuclear Receptor Binding Assay for human Peroxisome Proliferator-activated Receptor gamma (PPARg) (AID 2283370)
# Peroxisome proliferator-activated receptor gamma (Homo sapiens), sequence (P37231 whole entry, looked up, the tested form may be a part): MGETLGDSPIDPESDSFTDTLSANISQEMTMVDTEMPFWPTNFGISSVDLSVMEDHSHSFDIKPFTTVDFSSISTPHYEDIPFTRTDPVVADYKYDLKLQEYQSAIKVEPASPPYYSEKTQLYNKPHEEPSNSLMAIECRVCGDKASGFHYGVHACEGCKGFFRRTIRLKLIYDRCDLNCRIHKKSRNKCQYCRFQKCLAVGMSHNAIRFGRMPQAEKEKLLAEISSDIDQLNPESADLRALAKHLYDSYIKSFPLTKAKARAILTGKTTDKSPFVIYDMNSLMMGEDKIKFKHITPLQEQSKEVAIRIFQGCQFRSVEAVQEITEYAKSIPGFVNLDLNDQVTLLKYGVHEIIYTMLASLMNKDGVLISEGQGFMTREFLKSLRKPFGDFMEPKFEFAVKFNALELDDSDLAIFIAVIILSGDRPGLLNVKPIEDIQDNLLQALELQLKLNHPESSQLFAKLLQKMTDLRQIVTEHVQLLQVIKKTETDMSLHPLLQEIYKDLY
# How it was run: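 Fluorescence polarization measures competitive binding to extracted PPARg in a cell-free format. Reading is taken at 2 h; activity is signal loss relative to DMSO. Screening at 25 uM in duplicate preceded confirmatory dose series.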
# [2] = target: human Dopamine Transporter (DAT), SLC6A3 (gene 6531) (UniProt Q01959); assay: NVS_TR_hDAT: NovaScreen (NVS) Transporter Assay for human Dopamine Transporter (DAT) (AID 2283374);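 further: activity means loss of bound radioligand signal relative to DMSO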
# How it was run: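 Duplicate single-point screening at 25 uM preceded concentration-series follow-up of actives. Binding was measured by competitive displacement of a radioligand from DAT protein, filter-counted by scintillation 1 h after dosing. Decrease relative to DMSO taken as activity.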
# [3] = target: human Norepinephrine Transporter (NET), SLC6A2 (gene 6530) (UniProt P23975); assay: NVS_TR_hNET: NovaScreen (NVS) Transporter Assay for human Norepinephrine Transporter (NET) (AID 2283377);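 further: cell-free membrane protein extracted from CHO cells expressing human NET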;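 on AC50: displacement of radioligand from human NET seen as loss of scintillation signal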
# human Norepinephrine Transporter (NET), SLC6A2 (gene 6530), sequence (P23975 whole entry, looked up): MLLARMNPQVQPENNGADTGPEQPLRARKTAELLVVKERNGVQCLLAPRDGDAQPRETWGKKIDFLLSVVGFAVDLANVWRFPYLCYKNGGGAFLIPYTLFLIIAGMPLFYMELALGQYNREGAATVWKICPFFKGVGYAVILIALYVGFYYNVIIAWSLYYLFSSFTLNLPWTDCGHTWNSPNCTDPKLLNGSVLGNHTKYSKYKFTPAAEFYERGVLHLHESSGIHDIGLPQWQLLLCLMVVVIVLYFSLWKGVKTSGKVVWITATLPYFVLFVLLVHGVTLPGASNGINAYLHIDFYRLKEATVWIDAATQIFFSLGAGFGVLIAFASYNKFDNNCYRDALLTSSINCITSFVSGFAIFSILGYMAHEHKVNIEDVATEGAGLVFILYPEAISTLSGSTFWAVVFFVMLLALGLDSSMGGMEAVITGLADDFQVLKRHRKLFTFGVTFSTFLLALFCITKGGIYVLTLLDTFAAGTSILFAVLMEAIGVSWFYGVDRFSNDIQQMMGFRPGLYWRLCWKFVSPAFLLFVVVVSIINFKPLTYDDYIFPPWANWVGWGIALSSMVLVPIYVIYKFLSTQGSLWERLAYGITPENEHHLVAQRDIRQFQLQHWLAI
# How it was run: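 Single-concentration duplicate screen at 25 uM, then concentration-response for actives; displacement of specific radioligand from human NET in CHO membrane extracts, filter-based scintillation detection at 1 h relative to DMSO.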
# [4] = target: Agonist Androgen Response Element (ARE), AR (gene 367) (UniProt P10275); assay: OT_AR_ARELUC_AG_1440: Odyssey Thera (OT) 24-hour CHO-K1 Luciferase Assay for Agonist Androgen Response Element (ARE) (AID 2283379)
# Agonist Androgen Response Element (ARE), AR (gene 367), sequence (P10275 whole entry, looked up): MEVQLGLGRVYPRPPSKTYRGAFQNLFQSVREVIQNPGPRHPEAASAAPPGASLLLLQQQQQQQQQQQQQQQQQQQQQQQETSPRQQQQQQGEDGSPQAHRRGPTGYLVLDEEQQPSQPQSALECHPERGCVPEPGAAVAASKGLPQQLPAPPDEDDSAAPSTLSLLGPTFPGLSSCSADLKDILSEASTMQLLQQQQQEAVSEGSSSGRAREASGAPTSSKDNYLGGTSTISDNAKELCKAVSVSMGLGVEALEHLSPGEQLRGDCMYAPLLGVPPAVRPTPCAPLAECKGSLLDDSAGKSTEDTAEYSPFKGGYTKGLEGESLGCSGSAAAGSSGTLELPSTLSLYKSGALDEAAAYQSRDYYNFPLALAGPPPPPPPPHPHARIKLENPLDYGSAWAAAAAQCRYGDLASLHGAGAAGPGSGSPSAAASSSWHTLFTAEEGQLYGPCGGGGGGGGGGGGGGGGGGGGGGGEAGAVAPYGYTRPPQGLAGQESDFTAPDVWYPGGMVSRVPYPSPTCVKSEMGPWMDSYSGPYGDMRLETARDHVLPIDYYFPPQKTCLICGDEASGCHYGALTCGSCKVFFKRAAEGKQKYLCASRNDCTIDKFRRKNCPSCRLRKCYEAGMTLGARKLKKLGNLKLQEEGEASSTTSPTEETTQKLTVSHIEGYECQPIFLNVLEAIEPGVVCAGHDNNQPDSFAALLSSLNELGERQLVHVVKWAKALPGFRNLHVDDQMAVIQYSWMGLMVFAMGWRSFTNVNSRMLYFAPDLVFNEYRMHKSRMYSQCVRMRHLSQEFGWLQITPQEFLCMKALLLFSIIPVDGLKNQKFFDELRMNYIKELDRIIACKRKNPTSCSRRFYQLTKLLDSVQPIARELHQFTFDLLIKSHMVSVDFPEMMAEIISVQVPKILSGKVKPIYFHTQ
# How it was run: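 Readout: luciferase bioluminescence from CHO-K1 ARE-luc cells, measured 24 h post-dosing; agonism = increased mean luminescence vs DMSO controls, fitted in positive direction.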
# [5] = target: Estrogen receptor beta (Homo sapiens) (UniProt Q92731); assay: OT_ER_ERbERb_1440: Odyssey Thera (OT) 24-hour HEK293T Protein-Complementation Assay for Estrogen Receptor-beta/-beta Homodimer (AID 2283380);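 further: fluorescence gain from ER beta LBD homodimer complementation read by laser scanning cytometry; scored as signal increase over DMSO baseline for both agonists and antagonists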
# Estrogen receptor beta (Homo sapiens), sequence (Q92731 whole entry, looked up, the tested form may be a part): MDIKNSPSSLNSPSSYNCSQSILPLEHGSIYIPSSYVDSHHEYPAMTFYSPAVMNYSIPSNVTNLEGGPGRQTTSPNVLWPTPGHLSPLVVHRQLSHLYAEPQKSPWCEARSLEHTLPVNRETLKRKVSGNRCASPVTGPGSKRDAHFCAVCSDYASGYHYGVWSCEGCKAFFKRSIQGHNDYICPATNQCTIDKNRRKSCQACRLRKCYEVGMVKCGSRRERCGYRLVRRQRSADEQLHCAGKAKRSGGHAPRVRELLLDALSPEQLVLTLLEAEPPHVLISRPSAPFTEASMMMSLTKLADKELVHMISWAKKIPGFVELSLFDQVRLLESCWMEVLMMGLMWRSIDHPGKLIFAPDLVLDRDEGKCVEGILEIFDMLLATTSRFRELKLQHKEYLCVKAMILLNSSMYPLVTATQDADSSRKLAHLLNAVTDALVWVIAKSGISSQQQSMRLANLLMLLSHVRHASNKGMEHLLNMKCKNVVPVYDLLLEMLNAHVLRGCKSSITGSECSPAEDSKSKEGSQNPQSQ
# How it was run: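 Fluorescence increase, nuclear for agonists or whole-cell for antagonists, relative to DMSO vehicle, quantified by laser scanning cytometer after fixation and Draq5 staining. Readout from 24 h treatment of HEK293T cells carrying complementation-paired ER beta LBD (aa 310-547).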
# [6] = target: Bile acid receptor (Homo sapiens) (UniProt Q96RI1); assay: OT_FXR_FXRSRC1_0480: Odyssey Thera (OT) 8-hour HEK293T Protein-Complementation Assay for Farnesoid X receptor/SRC-1 Co-activator (AID 2283383)
# Bile acid receptor (Homo sapiens), sequence (Q96RI1 whole entry, looked up, the tested form may be a part): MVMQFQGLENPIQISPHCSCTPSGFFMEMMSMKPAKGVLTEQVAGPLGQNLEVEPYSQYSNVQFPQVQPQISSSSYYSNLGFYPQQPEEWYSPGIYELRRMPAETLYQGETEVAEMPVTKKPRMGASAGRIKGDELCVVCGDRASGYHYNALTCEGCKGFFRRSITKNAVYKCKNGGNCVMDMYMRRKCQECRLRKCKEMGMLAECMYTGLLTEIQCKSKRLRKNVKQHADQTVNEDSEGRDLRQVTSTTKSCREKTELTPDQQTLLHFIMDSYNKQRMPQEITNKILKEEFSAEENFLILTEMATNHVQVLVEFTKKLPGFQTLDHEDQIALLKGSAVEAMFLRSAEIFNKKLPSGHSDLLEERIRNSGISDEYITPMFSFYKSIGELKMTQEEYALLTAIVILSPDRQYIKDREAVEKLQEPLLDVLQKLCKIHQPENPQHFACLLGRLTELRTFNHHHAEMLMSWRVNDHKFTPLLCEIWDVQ
# How it was run: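 Binding of FXR to coactivator SRC-1 was read as fluorescence from a reconstituted split reporter in HEK293T cells, 8 h after chemical addition. Only increases in signal versus DMSO were fit.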
# [7] = target: Bile acid receptor (Homo sapiens) (UniProt Q96RI1); assay: OT_FXR_FXRSRC1_1440: Odyssey Thera (OT) 24-hour HEK293T Protein-Complementation Assay for Farnesoid X receptor/SRC-1 Co-activator (AID 2283384)
# How it was run: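 Protein-fragment complementation: FXR and SRC-1 fused to reporter fragments that reassemble on interaction, read by fluorescence intensity. Human HEK293T cells measured 24 h post-dose; positive-direction fit versus DMSO.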
# [8] = target: Retinoic acid receptor RXR-alpha (Homo sapiens) (UniProt P19793); assay: OT_NURR1_NURR1RXRa_0480: Odyssey Thera (OT) 8-hour HEK293T Protein Complementation Assay for Nurr1/retinoid X receptor (RXR) (AID 2283385)
# Retinoic acid receptor RXR-alpha (Homo sapiens), sequence (P19793 whole entry, looked up, the tested form may be a part): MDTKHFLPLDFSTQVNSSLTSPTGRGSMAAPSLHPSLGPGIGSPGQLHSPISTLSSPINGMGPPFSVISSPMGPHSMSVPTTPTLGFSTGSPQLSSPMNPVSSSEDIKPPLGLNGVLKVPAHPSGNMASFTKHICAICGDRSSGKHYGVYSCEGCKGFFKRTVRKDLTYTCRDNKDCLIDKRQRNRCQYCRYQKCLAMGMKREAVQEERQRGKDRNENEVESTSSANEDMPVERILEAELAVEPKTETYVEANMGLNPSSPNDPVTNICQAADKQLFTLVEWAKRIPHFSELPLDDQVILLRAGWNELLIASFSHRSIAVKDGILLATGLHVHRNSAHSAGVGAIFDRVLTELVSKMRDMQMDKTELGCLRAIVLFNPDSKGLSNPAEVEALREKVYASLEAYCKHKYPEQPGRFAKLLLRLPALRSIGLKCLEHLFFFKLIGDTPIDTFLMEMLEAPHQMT
# How it was run: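 Interaction of Nurr1 with RXRα read as reconstituted reporter fluorescence in a HEK293T fragment-complementation system, 8 h post-treatment; increase over DMSO baseline analysed.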
# [9] = target: Retinoic acid receptor RXR-alpha (Homo sapiens) (UniProt P19793); assay: OT_NURR1_NURR1RXRa_1440: Odyssey Thera (OT) 24-hour HEK293T Protein Complementation Assay for Nurr1/retinoid X receptor (RXR) (AID 2283386)
# How it was run: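 Gain in fluorescence, fitted relative to DMSO, reflects Nurr1–RXRα association in HEK293T cells after 24 h dosing. Bait and prey are each linked to a reporter-protein fragment that reassembles on interaction.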
# [10] = target: Peroxisome proliferator-activated receptor gamma (Homo sapiens) (UniProt P37231); assay: OT_PPARg_PPARgSRC1_0480: Odyssey Thera (OT) 8-hour Protein-Complementation Assay for Peroxisome Proliferator-activated Receptor Gamma / SRC-1 Co-activator (AID 2283387);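 further: nuclear to cytoplasmic split Venus YFP fluorescence ratio reporting PPARg SRC-1 interaction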
# How it was run: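 Read-out: 488 nm N/C fluorescence ratio from complemented Venus YFP fragments, ≥350 cells per image, gain-of-signal fitted against DMSO baseline. Fusions of PPARg/SRC-1 with IFP1/IFP2 expressed transiently in HEK293T; compounds applied 8 h.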
# [11] = target: Estrogen receptor (Homo sapiens) (UniProt P03372); assay: OT_ERa_GFPERaERE_0480: Odyssey Thera (OT) 8-hour HeLa Transcription Induction Assay for Estrogen Receptor (AID 2283381; active means hit-call score of the fitted dose curve at least 0.9, where 1 is the maximum; inactive means score below 0.9)
# Estrogen receptor (Homo sapiens), sequence (P03372 whole entry, looked up): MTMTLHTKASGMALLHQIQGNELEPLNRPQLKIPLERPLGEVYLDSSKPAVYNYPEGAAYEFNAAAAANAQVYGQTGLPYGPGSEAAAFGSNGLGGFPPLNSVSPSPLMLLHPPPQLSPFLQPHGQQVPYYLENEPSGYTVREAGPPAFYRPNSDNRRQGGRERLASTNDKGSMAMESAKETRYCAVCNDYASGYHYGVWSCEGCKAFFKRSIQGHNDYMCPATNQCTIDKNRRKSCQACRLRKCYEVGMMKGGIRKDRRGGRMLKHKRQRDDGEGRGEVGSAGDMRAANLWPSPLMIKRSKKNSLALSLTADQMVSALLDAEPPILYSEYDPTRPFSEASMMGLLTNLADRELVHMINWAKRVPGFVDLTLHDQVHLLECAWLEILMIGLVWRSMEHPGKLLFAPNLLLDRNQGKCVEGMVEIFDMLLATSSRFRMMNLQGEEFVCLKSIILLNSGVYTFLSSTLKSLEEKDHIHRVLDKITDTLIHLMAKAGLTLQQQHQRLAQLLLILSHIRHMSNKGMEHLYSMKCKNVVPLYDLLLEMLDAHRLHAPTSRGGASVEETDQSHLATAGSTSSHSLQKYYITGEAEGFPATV
# How it was run: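 Fluorescence microscopy with high-content image analysis measures ERE-driven GFP induction in HeLa cells at 8 h post-dose. Increases fitted against DMSO baseline.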
# [12] = target: Estrogen receptor (Homo sapiens) (UniProt P03372); assay: OT_ERa_GFPERaERE_0120: Odyssey Thera (OT) 2-hour HeLa Transcription Induction Assay for Estrogen Receptor (AID 2283382)
# How it was run: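 Fluorescence-microscopy images of the GFP-ERα/ERE reporter, scored by high-content image algorithms, give the readout. HeLa exposure lasted 2 h, and only signal increase over DMSO was fitted.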
# [13] = target: rat Serotonin Transporter (SERT), Slc6a4 (gene 25553) (UniProt P31652); assay: NVS_TR_rSERT: NovaScreen (NVS) Transporter Assay for rat Serotonin Transporter (SERT) (AID 2283375)
# rat Serotonin Transporter (SERT), Slc6a4 (gene 25553), sequence (P31652 whole entry, looked up): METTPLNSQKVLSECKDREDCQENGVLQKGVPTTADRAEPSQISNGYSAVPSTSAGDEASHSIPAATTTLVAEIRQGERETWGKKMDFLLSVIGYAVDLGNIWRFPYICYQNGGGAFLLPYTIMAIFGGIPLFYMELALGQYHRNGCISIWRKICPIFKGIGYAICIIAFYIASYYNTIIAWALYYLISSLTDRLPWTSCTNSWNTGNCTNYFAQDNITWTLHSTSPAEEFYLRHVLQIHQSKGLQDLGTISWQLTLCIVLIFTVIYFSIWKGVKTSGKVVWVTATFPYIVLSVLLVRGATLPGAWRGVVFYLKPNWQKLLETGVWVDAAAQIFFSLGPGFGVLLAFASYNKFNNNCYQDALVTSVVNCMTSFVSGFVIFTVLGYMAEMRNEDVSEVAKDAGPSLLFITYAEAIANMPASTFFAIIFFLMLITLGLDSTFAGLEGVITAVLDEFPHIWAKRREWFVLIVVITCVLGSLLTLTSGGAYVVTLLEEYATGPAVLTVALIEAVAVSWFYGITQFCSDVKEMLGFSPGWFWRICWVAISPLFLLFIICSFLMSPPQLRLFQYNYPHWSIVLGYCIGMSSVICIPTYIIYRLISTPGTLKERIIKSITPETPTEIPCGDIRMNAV
# How it was run: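 Steps: rat forebrain membranes dosed with chemical (25 uM duplicate primary; concentration series for actives); 1 h incubation; labelled ligand bound, filtered, counted by scintillation. Activity scored as signal loss vs DMSO.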
# [14] = target: human Serotonin Transporter (SERT), SLC6A4 (gene 6532) (UniProt P31645); assay: NVS_TR_hSERT: NovaScreen (NVS) Transporter Assay for human Serotonin Transporter (SERT) (AID 2283372)
# How it was run: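 Human platelet membrane preparation; displacement of radioligand from serotonin transporter measured after 1 h by filtration and scintillation counting. Single 25 uM duplicate screen, then concentration series for actives, with DMSO as negative baseline.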
# [15] = tested on: guinea pig Dopamine Transporter (DAT), gene 100714898; assay: NVS_TR_gDAT: NovaScreen (NVS) Transporter Assay for guinea pig Dopamine Transporter (DAT) (AID 2283369);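 further: active compounds lower bound radioligand signal relative to DMSO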
# How it was run: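 Test chemicals were incubated 2 h with guinea pig striatal membranes and a radioligand; bound label was separated by filtration and counted. Screening ran at 25 uM, followed by concentration-response testing to a 50 uM maximum.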
smiles,measurement,setting,value
Oc1ccc2c(c1)-c1ccccc1C2,outcome,[1],inactive
same,AC50,[2],10.9 µM (active)
same,AC50,[3],9.7 µM (active)
same,outcome,[4],inactive
same,AC50,[5],11 µM (active)
same,outcome,[6],inactive
same,outcome,[7],inactive
same,outcome,[8],inactive
same,outcome,[9],inactive
same,outcome,[10],inactive
Clc1nc(Cl)c(Cl)c(Cl)c1Cl,outcome,[1],inactive
same,outcome,[5],inactive
same,outcome,[8],inactive
same,outcome,[9],inactive
same,outcome,[10],inactive
O=C1CCC(N2C(=O)c3ccccc3C2=O)C(=O)N1 (configuration not stated),outcome,[3],inactive
same,outcome,[5],inactive
same,outcome,[8],inactive
same,outcome,[9],inactive
same,outcome,[10],inactive
CCCC(=O)OCC,outcome,[2],inactive
same,outcome,[5],inactive
same,outcome,[11],inactive
same,outcome,[12],inactive
same,outcome,[9],inactive
same,outcome,[10],inactive
COC(=O)c1c(Cl)c(Cl)c(C(=O)OC)c(Cl)c1Cl,outcome,[1],inactive
same,outcome,[5],inactive
same,outcome,[11],inactive
same,outcome,[12],inactive
same,AC50,[6],72.2 µM (active)
same,outcome,[7],inactive
same,AC50,[8],68.6 µM (active)
same,outcome,[8],inactive
same,outcome,[9],inactive
same,outcome,[10],inactive
COc1ccc(/C=C/S(=O)(=O)NC(=O)c2ccc(C)cc2Cl)cc1,AC50,[1],41.3 µM (active)
same,outcome,[5],inactive
same,outcome,[6],inactive
same,AC50,[7],7.84 µM (active)
same,AC50,[8],24 µM (active)
same,AC50,[9],29 µM (active)
same,outcome,[10],inactive
O=C(NS(=O)(=O)/C=C/c1ccccc1)c1ccc(F)cc1Cl,AC50,[1],39.6 µM (active)
same,outcome,[5],inactive
same,outcome,[11],inactive
same,outcome,[12],inactive
same,AC50,[8],27.4 µM (active)
same,AC50,[9],15.2 µM (active)
same,outcome,[10],inactive
CC/C(=C\C(=N/O)C(N)=O)C(C)[N+](=O)[O-] (configuration not stated),outcome,[1],inactive
same,outcome,[2],inactive
same,outcome,[5],inactive
same,outcome,[11],inactive
same,outcome,[12],inactive
same,AC50,[8],31.6 µM (active)
same,outcome,[9],inactive
same,outcome,[10],inactive
CNCc1ccc(NC(=O)c2c[nH]c3c2C(=O)CCC3)cc1,AC50,[1],5.18 µM (active)
same,AC50,[2],13.8 µM (active)
same,AC50,[13],25 µM (active)
same,outcome,[5],inactive
same,outcome,[8],inactive
same,outcome,[9],inactive
same,outcome,[10],inactive
COCCOc1cc2cc(C(=O)NC3CCN(C(C)C)CC3)n(CC(=O)Nc3ccc(Cl)cn3)c2cn1,AC50,[14],15.4 µM (active)
same,AC50,[3],5.89 µM (active)
same,AC50,[5],58 µM (active)
same,outcome,[8],inactive
same,outcome,[9],inactive
O=C(O)c1cccc(Oc2ccccc2)c1,outcome,[1],inactive
same,outcome,[3],inactive
same,outcome,[11],inactive
same,outcome,[12],inactive
same,outcome,[8],inactive
same,outcome,[9],inactive
same,outcome,[10],inactive
CNS(=O)(=O)c1cc(C(=O)N2CCC(CCN3C4CCC3CC(n3c(C)nc5ccccc53)C4)(c3cccc(F)c3)CC2)c(Cl)cc1F (configuration not stated),outcome,[1],inactive
same,AC50,[2],8.74 µM (active)
same,AC50,[13],8.93 µM (active)
same,AC50,[3],2.25 µM (active)
same,outcome,[4],inactive
same,outcome,[5],inactive
same,AC50,[6],12.6 µM (active)
same,AC50,[7],17.6 µM (active)
same,AC50,[8],14.3 µM (active)
same,outcome,[8],inactive
same,AC50,[9],28.4 µM (active) and 12.1 µM (active)
same,outcome,[10],inactive
CN(C)c1ccc(N=NS(=O)(=O)O)cc1,AC50,[15],27.1 µM (active)
same,outcome,[4],inactive
same,outcome,[8],inactive
CCCCC(CC)COC(=O)c1ccc(C(=O)OCC(CC)CCCC)cc1 (configuration not stated),outcome,[1],inactive
same,outcome,[4],inactive
same,outcome,[6],inactive
same,outcome,[8],inactive
same,outcome,[9],inactive
same,outcome,[10],inactive
CC(C)=CCCC(C)CCO (configuration not stated),outcome,[1],inactive
same,outcome,[4],inactive
same,outcome,[5],inactive
same,outcome,[11],inactive
same,outcome,[12],inactive
same,AC50,[8],90.2 µM (active)
same,outcome,[8],inactive
same,outcome,[9],inactive
same,outcome,[10],inactive
CC(C)=CCC/C(C)=C/CO,outcome,[1],inactive
same,outcome,[4],inactive
same,outcome,[6],inactive
same,outcome,[8],inactive
same,outcome,[9],inactive
same,outcome,[10],inactive
CCCCCCc1ccc(O)cc1O,AC50,[1],25 µM (active)
same,AC50,[2],10 µM (active)
same,outcome,[13],inactive
same,AC50,[3],12.8 µM (active)
same,outcome,[4],inactive
same,outcome,[8],inactive
same,outcome,[10],inactive
COCCOCCOCCOC,outcome,[13],inactive
same,outcome,[5],inactive
same,outcome,[6],inactive
same,outcome,[7],inactive
same,outcome,[8],inactive
same,outcome,[9],inactive
same,outcome,[10],inactive
COc1ccc(-n2nc(C(F)F)cc2-c2ccc(S(C)=O)cc2)cc1 (configuration not stated),outcome,[1],inactive
same,outcome,[11],inactive
same,outcome,[12],inactive
same,outcome,[8],inactive
same,outcome,[9],inactive
same,outcome,[10],inactive
CCC(C)(C)C(=O)O[C@H]1C[C@@H](C)C=C2C=C[C@H](C)[C@H](CC[C@@H]3C[C@@H](O)CC(=O)O3)[C@H]21,outcome,[1],inactive
same,AC50,[2],25 µM (active)
same,outcome,[3],inactive
same,outcome,[5],inactive
same,outcome,[11],inactive
same,outcome,[12],inactive
same,outcome,[8],inactive
same,outcome,[9],inactive
same,outcome,[10],inactive
